About 83,000 compounds went through this panel and 20% of them were active in at least one assay; those are over-represented in the sample as a whole.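 The test compound was applied at a single concentration to cells in 96-well plates for 48 hours, and percent growth was recorded.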 Values without a mark were called inactive. Calls of active or inactive are those of the source. How the source made its calls: active means growth percent below 10; inactive means the rest.
How the values were obtained:
Assay in all cases: NCI-60 one-dose screen, 48 h (100 = growth as untreated, 0 = no growth, -100 = all killed)
Conditions in all cases: 10 µM unless noted
NCI-H23 lung = test system: NCI-H23 lung
NCI-H226 lung = test system: NCI-H226 lung
NCI-H322M lung = test system: NCI-H322M lung
HOP-62 NSCLC = test system: HOP-62 NSCLC
NCI-H460 lung = test system: NCI-H460 lung
HOP-92 NSCLC = test system: HOP-92 NSCLC
NCI-H522 lung = test system: NCI-H522 lung
A549/ATCC NSCLC = test system: A549/ATCC NSCLC
786-0 renal = test system: 786-0 renal
COLO 205 colon = test system: COLO 205 colon
DU-145 prostate = test system: DU-145 prostate
K-562 leukemia = test system: K-562 leukemia
MDA-MB-231 breast = test system: MDA-MB-231 breast
RXF 393 renal = test system: RXF 393 renal
SF-268 CNS = test system: SF-268 CNS
SF-295 CNS = test system: SF-295 CNS
SF-539 CNS = test system: SF-539 CNS
M14 melanoma = test system: M14 melanoma
MALME-3M melanoma = test system: MALME-3M melanoma
UACC-257 melanoma = test system: UACC-257 melanoma

Row | Compound | growth (NCI-H23 lung) | growth (NCI-H226 lung) | growth (NCI-H322M lung) | growth (HOP-62 NSCLC) | growth (NCI-H460 lung) | growth (HOP-92 NSCLC) | growth (NCI-H522 lung) | growth (A549/ATCC NSCLC) | growth (786-0 renal) | growth (COLO 205 colon) | growth (DU-145 prostate) | growth (K-562 leukemia) | growth (MDA-MB-231 breast) | growth (RXF 393 renal) | growth (SF-268 CNS) | growth (SF-295 CNS) | growth (SF-539 CNS) | growth (M14 melanoma) | growth (MALME-3M melanoma) | growth (UACC-257 melanoma)
1 | COc1cnc2c(c1)C(=O)c1c-2n(CCCNC2=NCCS2)c(=O)c2cc(Cl)ccc12 | -52.4% (active) | 46.9% | -43.9% (active) | -78.9% (active) | -80.3% (active) | 77.6% | -64.7% (active) | -89.6% (active) | -96.7% (active) | -74.3% (active) | -76.7% (active) | -58.3% (active) | -70.7% (active) | 39% | -49.4% (active) | -93.5% (active) | -84.4% (active) | -70.3% (active) |  | 
2 | O=C1/C(=C\c2cccc(OCCCCCOc3ccc(Cl)cc3)c2)N=C2SCCCN12 | 35% | 60.3% | 101% | 71.1% | 60.7% | 48.1% | 32.6% | 45.5% | 72.6% | 60.1% | 84% | 41.7% | 54.2% | 71.2% | 81.3% | 43% | 77.4% | 44.5% |  | 
3 | O=C(NO)c1ccc(Cn2c(=O)n(-c3ccccc3F)c(=O)c3ccccc32)cc1 | -40.4% (active) | 17.6% | 26.2% | 8.43% (active) | 19% | 23.2% | -60.3% (active) | 5.07% (active) | 33.3% | -58.3% (active) | 6.2% (active) | 1.13% (active) | 21.3% | -44.8% (active) | 1.99% (active) | -44.3% (active) | -12.8% (active) | -22.6% (active) |  | 
4 | CCN(CC)CCNc1ccc(N=Nc2cnc3ccccc3c2)c2ccccc12 | -92.6% (active) | -73.6% (active) | 10.8% | -84.6% (active) | -78.8% (active) | -82.4% (active) | -87.2% (active) | -97.9% (active) | -87.9% (active) | -82.2% (active) | -85.1% (active) |  | -87.6% (active) |  | -77.7% (active) | -53.9% (active) | -97.4% (active) | -67.3% (active) | -56.5% (active) | 
5 | N#Cc1c(-c2ccc(C(F)(F)F)cc2)c(F)c(NCCC2CCC(O)C2)n2c1nc1ccccc12 (stereo not drawn) | 72.5% | 69.2% | 58.5% | 59.2% | 42% | 32.5% | 65.7% | 52.8% | 69.4% | 41.1% | 47.2% | 25.9% | 22.1% | 41.4% | 70.7% | 55.4% | 71.1% | 18.4% |  | 
6 | Oc1ccc(/C=N/Nc2nnc(N/N=C/c3ccc(O)cc3O)c3ccccc23)c(O)c1 | -58.7% (active) | -39.5% (active) | -0.934% (active) | -31.6% (active) | -34.1% (active) | -35.8% (active) | -45.4% (active) | -58% (active) | -3.79% (active) | -23.8% (active) | -24.3% (active) |  | -13.6% (active) |  | -5.14% (active) | -38.1% (active) | -42.1% (active) | -52.7% (active) | -5.87% (active) | 
7 | CC1(O)CCC(Nc2cc(-c3ccc(C(F)(F)F)cc3)c(C#N)c3nc4ccccc4n23)CC1 (stereo not drawn) | 81.9% | 71% | 89.9% | 64.7% | 68.7% | 52.5% | 63.2% | 56% | 70.7% | 61% | 67.8% | 73.1% | 50.4% | 53.2% | 64.5% | 51.9% | 63.4% | 91.2% |  | 
8 | CC1CCC(n2cnc3c(Cl)ncnc32)O1 (stereo not drawn) | 89.5% | 95.9% | 86.3% | 91.2% | 101% | 75.5% | 82.9% | 106% | 98.1% | 104% | 112% |  | 105% |  | 105% | 95.5% | 97.5% | 93.8% | 88.5% | 
9 | COc1ccc(-n2c(=O)c3ccccc3n(Cc3ccc(C(=O)NO)cc3)c2=O)cc1 | -50.1% (active) | 31.8% | 38.4% | 25.8% | 36.4% | 48.2% | -41.8% (active) | 38.6% | 56.5% | -50.1% (active) | 20.2% | 1.76% (active) | 47.4% | -41.6% (active) | 32.5% | 4.34% (active) | -10.6% (active) | -7.23% (active) |  | 
10 | CCc1nc2ccc(Cc3ccc(C(=O)NO)cc3)cc2c(=O)n1CCc1ccccc1 | -67.9% (active) | -28.5% (active) | 12.1% | -43.4% (active) | 0.149% (active) | -29.5% (active) | -86.5% (active) | -41.7% (active) | -58.3% (active) | -69.7% (active) | 2.78% (active) | 1.5% (active) | -24% (active) | -66.6% (active) | -48.5% (active) | -79.1% (active) | -43.1% (active) | -63.8% (active) |  | 
11 | CC(=Nc1ccccc1)C1=C(O)C(Cc2ccc(O)cc2)NC1=O (stereo not drawn) | 2.24% (active) | 15.5% | 39.6% | 19.8% | 4.41% (active) | -10.1% (active) | -27.1% (active) | -27.7% (active) | 9.29% (active) | -71% (active) | -28.6% (active) |  | 11.3% |  | 11.5% | -41.1% (active) | -33.7% (active) | 0.122% (active) | 58.6% | 
12 | COc1cc2c(Nc3ccc(Br)cc3F)ncnc2cc1OCC1CCN(C)CC1 | 52.5% |  | 6.72% (active) | 19.5% | 39.9% | -12.9% (active) | -31.3% (active) | 22.9% | 15.3% | -13.9% (active) | 33% | 3.22% (active) | 9.67% (active) | -38.2% (active) | 30.5% | 45.8% | -58.4% (active) | -82.5% (active) | -52.3% (active) | -85.9% (active)
13 | CCc1ccc(/C=C/c2ccc(O)c3ncccc23)[n+](C)c1 | 21% |  | 48.7% | 24.5% | 17.2% | 83.6% | 1.23% (active) | 18.3% | 89.4% | 70.9% | 42.8% |  | 90.9% |  | 47.7% | 58.5% | 62.7% | 47.6% | 63.5% | 
14 | CN1C/C=C\CCOc2cccc(c2)-c2ccnc(n2)Nc2cccc(c2)C1 | -56.6% (active) |  | -17.7% (active) | -44.5% (active) | -73.6% (active) | -15.5% (active) | -70.1% (active) | -50.1% (active) | -85.9% (active) | -81.6% (active) | 5.04% (active) | -18.5% (active) | -38.6% (active) | -86.1% (active) | -50.8% (active) | -86.3% (active) | -91.8% (active) | -78.4% (active) | -79.4% (active) | -73.7% (active)
15 | CC1(O)CCC2CC3OC3(C)CCC3OC3(C)C(O)CC1C2(C)C (stereo not drawn) | 96% |  | 115% | 116% | 120% | -15.9% (active) | 97.6% | 92.8% | 104% | 109% | 105% | 119% | 122% |  | 113% | 52% | 116% | 114% | 113% | 
16 | CC/C(=C(/c1ccc(Cl)cc1)c1ccc(OCCN2CCCCC2)cc1)c1ccc(Cl)cc1 | 61.9% |  | 93.1% | 86.8% | 79.7% | 85.2% | 65.3% | 73% | 76.7% | 70.4% | 89.8% | 26.2% | 94.3% | 96.6% | 88% | 60.6% | 87.8% | 76.6% | 82.9% | 78.3%
17 | CCCCN1C(=O)c2cccc3c(-c4ccc5c(c4)ncn5C4CCCCC4)ccc(c23)C1=O | 96% |  | 101% | 85.2% | 110% | 94.6% | 69.6% | 90.8% | 106% | 94% | 101% | 86% | 108% | 118% | 106% | 96.7% | 101% | 92.1% | 95.4% | 103%
